Data reported in PubChem BioAssay AID1159580 (chemical genetic matrix, 2015).
The campaign covered roughly 5,500 compounds. About 2,000 (36%) were called active. Roughly 18% stayed inconclusive and do not appear here. No stated cut-off is given here; in the data, active means normalized growth mostly below about 0.91 (no sharp cut-off); inconclusive means no clear call, values can overlap the other calls; inactive means mostly above about 0.92. The list shows a part of the results.

Assay: chemical genetic growth profiling, strain panel (AID 1159580);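 further: tested at 20 µM; growth read once vehicle control cultures reached saturation at 30 °C; 1 = growth at the plate median or of vehicle wells; lower values mean less growth of the strain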
Details: S. cerevisiae deletion strains, growth OD
[1] = locus YDL101C, strain DUN1, hits give low values
[2] = locus YHR030C, strain SLT2, hits give low values
[3] = locus YDR150W, strain NUM1, hits give low values
[4] = locus YGR078C, strain PAC10, hits give low values
[5] = locus YPL055C, strain LGE1, hits give low values

Measured: normalized growth

OC(CSc1ccccc1)CN1CCN(c2nc(-c3ccccc3)ns2)CC1 (stereo not drawn)
inactive: locus YAR019C, strain CDC15, hits give low values 0.991 | locus YBL105C, strain PKC1, hits give low values 0.977 | locus YBR135W, strain CKS1, hits give low values 0.993 | locus YBR136W, strain MEC1, hits give low values 0.977 | locus YBR160W, strain CDC28, hits give low values 0.982 | locus YDL017W, strain CDC7, hits give low values 0.989 | locus YDL028C, strain MPS1, hits give low values 0.99 | [1] 0.98 | locus YDL108W, strain KIN28, hits give low values 0.99 | locus YDL132W, strain cdc53, hits give low values 0.996 | locus YDL214C, strain PRR2, hits give low values 0.932 | locus YDR052C, strain DBF4, hits give low values 0.981 | locus YDR054C, strain cdc34, hits give low values 0.977 | locus YDR226W, strain ADK1, hits give low values 0.989 | locus YDR477W, strain SNF1, hits give low values 0.931 | locus YER123W, strain YCK3, hits give low values 0.908 | locus YER133W, strain GLC7, hits give low values 0.941 | locus YFL009W, strain cdc4, hits give low values 0.987 | locus YFL029C, strain CAK1, hits give low values 0.983 | locus YFR003C, strain YPI1, hits give low values 0.989 | locus YFR019W, strain FAB1, hits give low values 0.93 | locus YFR028C, strain CDC14, hits give low values 0.984 | locus YGR040W, strain KSS1, hits give low values 0.915 | locus YGR052W, strain FMP48, hits give low values 0.993 | locus YGR092W, strain DBF2, hits give low values 0.935 | [2] 0.941 | locus YHR079C, strain IRE1, hits give low values 0.962 | locus YHR082C, strain KSP1, hits give low values 0.983 | locus YHR205W, strain SCH9, hits give low values 0.921 | locus YIL147C, strain SLN1, hits give low values 0.987 | locus YJL095W, strain BCK1, hits give low values 0.947 | locus YJL128C, strain PBS2, hits give low values 0.945 | locus YJL157C, strain FAR1, hits give low values 0.915 | locus YJR016C, strain ILV3, hits give low values 0.982 | locus YJR066W, strain TOR1 (second series), hits give low values 0.888 | locus YJR066W, strain TOR1, hits give low values 1.01 | locus YKL048C, strain ELM1, hits give low values 0.954 | locus YKL067W, strain YNK1, hits give low values 0.943 | locus YKL101W, strain HSL1, hits give low values 0.927 | locus YKL193C, strain SDS22, hits give low values 0.987 | locus YKL203C, strain TOR2, hits give low values 0.989 | locus YLR133W, strain CKI1, hits give low values 0.935 | locus YLR403W, strain SFP1, hits give low values 0.9 | locus YML070W, strain DAK1, hits give low values 0.9 | locus YMR001C, strain CDC5, hits give low values 0.983 | locus YMR205C, strain PFK2 (second series), hits give low values 0.944 | locus YMR277W, strain FCP1, hits give low values 0.991 | locus YNL006W, strain LST8, hits give low values 0.997 | locus YNL020C, strain ARK1, hits give low values 0.935 | locus YNL161W, strain CBK1, hits give low values 0.98 | locus YNL183C, strain NPR1, hits give low values 0.972 | locus YNL207W, strain RIO2, hits give low values 0.987 | locus YNL222W, strain SSU72, hits give low values 0.991 | locus YNL307C, strain MCK1 (second series), hits give low values 0.927 | locus YOL078W, strain AVO1, hits give low values 0.98 | locus YOL136C, strain PFK27, hits give low values 0.903 | locus YOR061W, strain CKA2, hits give low values 0.936 | locus YOR119C, strain RIO1, hits give low values 0.994 | locus YOR231W, strain MKK1, hits give low values 0.882 | locus YOR329C, strain SCD5, hits give low values 0.982 | locus YPL031C, strain PHO85, hits give low values 0.952 | locus YPL153C, strain RAD53, hits give low values 0.937 | locus YPL204W, strain HRR25, hits give low values 0.932 | locus YPL209C, strain IPL1, hits give low values 0.981 | locus YPL256C, strain CLN2, hits give low values 0.889 | locus YPR025C, strain CCL1, hits give low values 0.987 | locus YPR106W, strain ISR1, hits give low values 0.976 | locus YPR111W, strain DBF20, hits give low values 0.961 | strain NNK1, hits give low values 0.973 | strain TSCII, hits give low values 0.984
active: locus YLR113W, strain HOG1, hits give low values 0.847

OC(CSc1ccccc1)CN1CCN(c2ccc(C(F)(F)F)cn2)CC1 (stereo not drawn)
active: locus YDL134C, strain PPH21, hits give low values 0.185 | locus YEL061C, strain CIN8, hits give low values 0.657 | [2] 0.203 | locus YLR039C, strain RIC1, hits give low values 0.591 | locus YLR085C, strain ARP6, hits give low values 0.387 | locus YLR262C, strain YPT6, hits give low values 0.468 | locus YML094W, strain GIM5, hits give low values 0.686 | locus YNL298W, strain CLA4 (second series), hits give low values 0.601 | locus YNR030W, strain Alg12, hits give low values 0.668 | locus YPL241C, strain CIN2, hits give low values 0.763 | locus YPR135W, strain CTF4, hits give low values 0.442
inactive: locus YAL013W, strain DEP1, hits give low values 1.01 | locus YBR229C, strain ROT2, hits give low values 1 | [1] 1.01 | [3] 0.87 | [4] 1 | locus YHR087W, strain rtc3, hits give low values 0.994 | locus YJR043C, strain POL32, hits give low values 0.991 | locus YJR075W, strain HOC1, hits give low values 1 | locus YLR058C, strain SHM2 (second series), hits give low values 1.01 | locus YMR219W, strain ESC1, hits give low values 1 | locus YMR263W, strain SAP30, hits give low values 0.966 | locus YMR307W, strain GAS1, hits give low values 0.698 | locus YNL153C, strain GIM3, hits give low values 1.03 | locus YNL322C, strain KRE1, hits give low values 1.01 | [5] 0.898

COc1ccccc1N1CCN(CC(O)COc2cccc3ccccc23)CC1 (stereo not drawn)
inactive: locus YAL040C, strain CLN3, hits give low values 0.993 | locus YCL061C, strain MRC1 (second series), hits give low values 0.992 | [3] 0.998 | locus YDR363W, strain ESC2, hits give low values 0.965 | locus YER002W, strain NOP16, hits give low values 1.02 | [4] 0.978 | locus YNL175C, strain NOP13, hits give low values 1.01 | locus YNL197C, strain WHI3, hits give low values 1.04 | locus YNL224C, strain SQS1, hits give low values 0.99 | locus YOR083W, strain WHI5 (second series), hits give low values 1.02 | [5] 0.976
